“And” between values parts separate entries of the source, which are not always exact repeats. Equal values may be shown once. About 2,000 (36%) of roughly 5,500 compounds were called active. Roughly 18% stayed inconclusive and do not appear here. Rule as the data show it: active = normalized growth mostly below about 0.91 (no sharp cut-off); inconclusive = no clear call, values can overlap the other calls; inactive = mostly above about 0.92. The list shows a part of the results.
Assay: chemical genetic growth profiling, strain panel (AID 1159580);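 also: tested at 20 µM; growth read once vehicle control cultures reached saturation at 30 °C; 1 = growth at the plate median or of vehicle wells; lower values mean less growth of the strain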
Conditions: S. cerevisiae deletion strains, growth OD

Measured: normalized growth

COC(=O)C[C@H]1C(C)(C)C2(O)OC34CC2C(=O)[C@]1(C)C3CC[C@]1(C)C4=CC(=O)O[C@H]1c1ccoc1 (some centres not stated)
inactive: locus YAL013W, strain DEP1, stronger effect = lower value 1.01 | locus YAL021C, strain ccr4, stronger effect = lower value 0.99 | locus YAL026C, strain drs2, stronger effect = lower value 0.998 | locus YAL030W, strain snc1, stronger effect = lower value 0.99 | locus YBL061C, strain skt5, stronger effect = lower value 0.999 | locus YBR009C, strain hhf1, stronger effect = lower value 1.01 | locus YBR021W, strain FUR4, stronger effect = lower value 0.976 | locus YBR023C, strain chs3, stronger effect = lower value 0.99 | locus YBR171W, strain sec66, stronger effect = lower value 0.973 | locus YBR229C, strain ROT2, stronger effect = lower value 1.01 | locus YBR231C, strain swc5, stronger effect = lower value 0.986 | locus YBR279W, strain paf1, stronger effect = lower value 0.998 | locus YCL011C, strain gbp2, stronger effect = lower value 0.978 | locus YCL016C, strain dcc1, stronger effect = lower value 1 | locus YCL029C, strain bik1, stronger effect = lower value 1.01 | locus YCL061C, strain MRC1, stronger effect = lower value 1.02 | locus YCL069W, strain vba3, stronger effect = lower value 0.977 | locus YCR088W, strain abp1, stronger effect = lower value 0.978 | locus YDL005C, strain med2, stronger effect = lower value 0.991 | locus YDL035C, strain GPR1, stronger effect = lower value 1 | locus YDL040C, strain nat1, stronger effect = lower value 0.973 | locus YDL074C, strain BRE1, stronger effect = lower value 1.01 | locus YDL101C, strain DUN1, stronger effect = lower value 1 | locus YDL134C, strain PPH21, stronger effect = lower value 1.01 | locus YDL185W, strain tfp1, stronger effect = lower value 1.01 | locus YDL192W, strain arf1, stronger effect = lower value 1.01 | locus YDR001C, strain nth1, stronger effect = lower value 0.991 | locus YDR069C, strain doa4, stronger effect = lower value 0.988 | locus YDR101C, strain arx1, stronger effect = lower value 1.01 | locus YDR137W, strain rgp1, stronger effect = lower value 1.03 | locus YDR150W, strain NUM1, stronger effect = lower value 0.993 | locus YDR159W, strain sac3, stronger effect = lower value 0.973 | locus YDR162C, strain NBP2, stronger effect = lower value 1.02 | locus YDR195W, strain ref2 0.963 | locus YDR297W, strain sur2, stronger effect = lower value 0.994 | locus YDR318W, strain mcm21, stronger effect = lower value 1 | locus YDR334W, strain swr1, stronger effect = lower value 0.975 | locus YDR335W, strain msn5, stronger effect = lower value 0.983 | locus YDR388W, stronger effect = lower value 1 | locus YDR392W, strain spt3, stronger effect = lower value 0.952 | locus YDR502C, strain sam2, stronger effect = lower value 0.994 | locus YEL003W, strain gim4, stronger effect = lower value 0.992 | locus YEL037C, strain rad23, stronger effect = lower value 0.98 | locus YEL061C, strain CIN8 (second series), stronger effect = lower value 0.972 | locus YER015W, strain faa2, stronger effect = lower value 0.996 | locus YER016W, strain bim1, stronger effect = lower value 0.984 | locus YER110C, stronger effect = lower value 1.02 | locus YER111C, strain swi4, stronger effect = lower value 0.985 | locus YER155C, strain BEM2 (second series), stronger effect = lower value 0.993 | locus YER155C, strain BEM2, stronger effect = lower value 0.992 | locus YER167W, strain BCK2, stronger effect = lower value 0.996 | locus YFR010W, strain ubp6, stronger effect = lower value 0.974 | locus YGL078C, strain dbp3, stronger effect = lower value 1.02 | locus YGL086W, strain mad1, stronger effect = lower value 0.99 | locus YGL167C, strain pmr1, stronger effect = lower value 1 | locus YGL173C, strain kem1, stronger effect = lower value 0.988 | locus YGL227W, strain vid30, stronger effect = lower value 0.983 | locus YGL240W, strain doc1, stronger effect = lower value 0.971 | locus YGL248W, strain PDE1, stronger effect = lower value 1.01 | locus YGL253W, strain hxk2, stronger effect = lower value 0.968 | locus YGR135W, strain pre9, stronger effect = lower value 1.01 | locus YGR252W, strain gcn5, stronger effect = lower value 1.05 | locus YHR013C, strain ard1, stronger effect = lower value 0.988 | locus YHR027C, strain rpn1, stronger effect = lower value 0.99 | locus YHR030C, strain SLT2, stronger effect = lower value 1 and 0.968 | locus YHR079C, strain IRE1 (second series), stronger effect = lower value 1.01 | locus YHR079C, strain IRE1, stronger effect = lower value 0.972 | locus YHR094C, strain hxt1, stronger effect = lower value 1.02 | locus YHR129C, strain ARP1, stronger effect = lower value 1 | locus YHR142W, strain chs7, stronger effect = lower value 0.975 | locus YHR200W, strain rpn10, stronger effect = lower value 1 | locus YIL066C, strain RNR3, stronger effect = lower value 1.01 | locus YIL073C, strain SPO22, stronger effect = lower value 1.01 | locus YIL125W, strain kgd1, stronger effect = lower value 1.01 | locus YIR030C, strain dcg1, stronger effect = lower value 1.01 | locus YJL092W, strain hpr5, stronger effect = lower value 0.98 | locus YJL095W, strain BCK1 (second series), stronger effect = lower value 0.988 | locus YJL095W, strain BCK1, stronger effect = lower value 0.982 and 0.98 | locus YJL115W, strain asf1, stronger effect = lower value 0.984 | locus YJL129C, strain trk1, stronger effect = lower value 1 | locus YJL134W, strain LCB3, stronger effect = lower value 1 | locus YJL154C, strain vps35, stronger effect = lower value 0.989 | locus YJL164C, strain tpk1, stronger effect = lower value 1 | locus YJL166W, strain qcr8, stronger effect = lower value 0.986 | locus YJL168C, strain set2, stronger effect = lower value 0.996 | locus YJL187C, strain SWE1 (second series), stronger effect = lower value 1.01 | locus YJL187C, strain SWE1, stronger effect = lower value 1.01
